PDI turbidity = inhibitors of human PDI, primary screen, biochemical, turbidity, single point, plate reader. Protein disulfide-isomerase (Homo sapiens), P07237. PDI insulin aggregation turbidity, A650, 90 min. inhibition, % at 10 µM. actives 0.052% (n = 350,000). AID 588391, 2011;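 active means mean inhibition across replicates of 30% or more, whatever share of single replicates reach that level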
Target sequence (P07237 whole entry, looked up): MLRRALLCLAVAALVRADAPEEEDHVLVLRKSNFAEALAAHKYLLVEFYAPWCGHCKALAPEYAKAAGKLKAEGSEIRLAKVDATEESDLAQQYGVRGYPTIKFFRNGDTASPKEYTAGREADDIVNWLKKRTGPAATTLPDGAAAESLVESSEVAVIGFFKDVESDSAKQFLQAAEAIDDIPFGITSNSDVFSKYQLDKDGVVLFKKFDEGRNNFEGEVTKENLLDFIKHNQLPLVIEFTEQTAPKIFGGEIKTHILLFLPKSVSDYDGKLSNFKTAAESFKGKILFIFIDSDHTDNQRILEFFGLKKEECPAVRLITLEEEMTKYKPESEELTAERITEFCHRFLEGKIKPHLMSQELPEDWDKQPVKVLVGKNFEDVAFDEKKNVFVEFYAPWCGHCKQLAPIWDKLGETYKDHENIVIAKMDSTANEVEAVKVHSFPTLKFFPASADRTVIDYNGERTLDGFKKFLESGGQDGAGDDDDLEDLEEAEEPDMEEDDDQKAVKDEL
DENV2 CPE rescue = inhibitors of DENV2 cytopathic effect, primary screen, cell-based, plate reader, single concentration | actives 1.7% (n = 350,000) | DENV2-infected cells, cytopathic effect rescue | CPE inhibition, % at 9.99 µM | AID 651640, 2012; in the data active means CPE inhibition above about 20%, passing the limit was not always enough; tested in BHK-21 cells;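 further: 0% = median of neutral control wells and 100% = median of positive control wells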
SIRT5 inh = SIRT5 desuccinylase inhibitors, primary screen, biochemical, fluorescence imaging, single point, set 5 | Purified SirT5, succinyl-peptide AMC, trypsin-coupled fluorescence | inhibition, % at 15 µM | actives 1.1% (n = 330,000) | AID 652115, 2013; in the data active means inhibition above about 15%
Rtt109 HAT inh = inhibitors of C. albicans Rtt109/Vps75 HAT, primary screen, biochemical, ThioGlo CoA-SH fluorescence, plate reader. Histone acetyltransferase RTT109 (Candida albicans (strain SC5314 / ATCC MYA-2876)), …. purified Rtt109/Vps75, 4 h. inhibition, % at 34.9 µM. actives 0.16% (n = 330,000). AID 540336, 2011;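 active means inhibition of at least 50% in every replicate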
ERp5 inh = inhibitors of ERp5-driven insulin aggregation, primary screen, biochemical, turbidity, absorbance 650 nm, single point | Protein disulfide-isomerase A6 (Homo sapiens), Q15084 | 90 min | inhibition, % at 9.99 µM | actives 0.05% (n = 350,000) | AID 651711, 2012;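 active means mean replicate inhibition above about 25%, with every replicate also reaching it, limit read from the data, passing the limit was not always enough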
* = called active by the depositor; u = inconclusive; x = not tested or not shown. In the library only some 2.3% were active in any assay of this set; here they are far more common.

SMILES	PDI turbidity	DENV2 CPE rescue	SIRT5 inh	Rtt109 HAT inh	ERp5 inh
C[C@@H]1CN([C@@H](C)CO)C(=O)c2cc(-c3cccc(C#N)c3)cnc2O[C@H]1CN(C)Cc1cncnc1	x	0	-7	x	84*
C[C@H](CO)N1C[C@H](C)[C@H](CN(C)Cc2ccc(-c3ccccc3)cc2)OCc2ccccc2-c2ccccc2C1=O	x	5	19*	x	1
O=C(CCCN1C(=O)/C(=C\c2ccco2)SC1=S)Nc1ccc(O)cc1C(=O)O	28	3	40*	u	-1
C[C@@H]1CCCCO[C@H](CN(C)C(=O)CCCN(C)C)[C@H](C)CN([C@@H](C)CO)C(=O)c2cc(NC(=O)C3CCCCC3)ccc2O1	x	-4	-8	x	0
C[C@H](CO)N1C[C@H](C)[C@H](CN(C)C(=O)CCCN(C)C)OCCCC[C@H](C)Oc2ccc(NS(=O)(=O)c3cccs3)cc2C1=O	x	55*	-6	x	-1
Cc1ccc(/C=C/C(=O)N2CCN(c3cccc(C(F)(F)F)c3)CC2)cc1	6	1	30*	-13	3
CCOC(=O)c1c(C)n(-c2ccc(C)cc2)c2ccc(OCC(O)CNCCCO)cc12 (configuration not stated)	-6	5	-5	67*	4
O=C1NC(=S)CN1c1ccccc1	4	-3	3	141*	1
CN1c2ccc(-c3ccc(C#N)cc3)cc2[C@H]2[C@H](CCN2S(=O)(=O)c2ccc(F)cc2)[C@@H]1CO	x	-8	1	x	-2
CCc1ccc(S(=O)(=O)c2ccc(-n3nc(C)cc3N)cc2)cc1	-4	1	112*	-2	3
CN1C(=O)c2cc(NS(=O)(=O)c3cccc(F)c3)ccc2OC[C@H]2O[C@H](CC(=O)O)CC[C@@H]21	x	11	3	x	2
O=c1[nH]c(Cc2ccc(F)cc2)nc2scc(-c3ccc(F)cc3)c12	1	12	21*	-1	-8
C[C@@H]1CCCCO[C@@H](CN(C)S(C)(=O)=O)[C@@H](C)CN([C@H](C)CO)C(=O)c2cc(NC(=O)c3ccncc3)ccc2O1	x	0	3	x	3
C[C@H]1CCCCO[C@H](CN(C)C(=O)Nc2ccc3c(c2)OCO3)[C@@H](C)CN([C@@H](C)CO)C(=O)c2cc(NS(C)(=O)=O)ccc2O1	x	-2	-3	x	4
Cc1cc(NC(=O)c2noc3c2CCc2ccccc2-3)no1	x	3	-5	-2	1
CC=Cc1ccc2n(c1=O)C[C@@H]1[C@@H](CO)[C@H](C(=O)NCc3ccccc3F)N(CC)[C@H]21 (mixture of isomers)	x	13	16*	x	-5
C[C@@H]1CN([C@H](C)CO)C(=O)c2cc(NC(=O)Nc3ccc(F)cc3)ccc2O[C@@H](C)CCCCO[C@H]1CN(C)S(=O)(=O)c1ccc(Cl)cc1	x	-9	7	x	-4
CC(C)(C)C(=O)c1c(N)[nH]c(C(=O)c2ccccc2)c1-c1ccc(Br)cc1	x	-2	20*	x	1
CO[C@H]1CN(C)C(=O)c2cc(NC(=O)Nc3c(C)noc3C)ccc2OC[C@H](C)N(CC2CC2)C[C@@H]1C	x	2	-6	x	-5
O=C(Nc1ccccc1C(=O)N1CCOCC1)c1cc2ccccc2o1	5	2	30*	-1	-3
CNC[C@H]1Oc2ccc(NC(=O)CCN3CCOCC3)cc2C(=O)N([C@H](C)CO)C[C@@H]1C	x	27*	-2	x	5
COC(=O)C[C@H]1CC[C@@H]2[C@@H](COc3ccc(NC(=O)c4ccc(F)cc4)cc3C(=O)N2C)O1	x	7	3	x	5
CC=Cc1ccc2n(c1=O)C[C@H]1[C@H](CO)[C@@H](C(=O)NCC3CC3)N(C(=O)C3CCOCC3)[C@@H]21 (mixture of isomers)	x	15	-1	x	2
Cc1ccc(C(=O)NC2CCCc3c2cnn3-c2ccc(F)cc2F)cn1 (configuration not stated)	-9	7	20*	17	-4
COc1ccc(NC(=O)Nc2ccc3c(c2)CC(=O)N([C@@H](C)CO)C[C@@H](C)[C@@H](CN(C)S(C)(=O)=O)O3)cc1	x	7	-1	x	-9
